The source of these data is PubChem BioAssay AID1654 (Sanford-Burnham Center for Chemical Genomics, 2009).

Screen size: about 290,000 compounds; about 1,500 (0.52%) were called active. Rule as the data show it: active = inhibition above about 50%; inactive = the rest. Only a selection was taken, and actives are over-represented in it overall.

The target in this experiment is Dual specificity protein phosphatase 3 (Homo sapiens) (UniProt P51452). Description: VHR1 phosphatase inhibitors, primary screen, biochemical, absorbance, uHTS (AID 1654).
Where [1] appears, read: recombinant VHR phosphatase, pNPP absorbance, at 13.3 µM, stronger effect = higher value.

Chain of Dual specificity protein phosphatase 3 (Homo sapiens) (P51452 whole entry, looked up): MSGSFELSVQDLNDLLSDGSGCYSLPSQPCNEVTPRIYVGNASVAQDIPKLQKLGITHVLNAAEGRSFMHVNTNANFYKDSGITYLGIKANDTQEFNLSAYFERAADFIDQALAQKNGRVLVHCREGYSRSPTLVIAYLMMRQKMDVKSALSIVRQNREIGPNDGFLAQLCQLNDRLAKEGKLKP

For orientation: inhibition means the relative decrease from the control value, in per cent. With `Cc1cc(C)nc(-n2ncc3c2CC(c2ccc(C(C)C)cc2)CC3=O)n1` (stereo not given), the inhibition under setting [1] was 1.9% (inactive).
The same measure, in the same setting: for `NC(=S)Nc1c(Cl)cccc1Cl` the value was 24.6% (inactive).
Consider `CSCCNC(=O)c1ccc2nc(Cc3ccccc3F)oc2c1`, for which the inhibition runs as follows: (recombinant VHR phosphatase, pNPP absorbance; at 13.3 µM; stronger effect = higher value) 63.9% (inactive); (recombinant VHR phosphatase, pNPP absorbance; measured here: average of confirmation repeats; at 13.3 µM; stronger effect = higher value) 2.8%.
On to `Cc1ccc(NC2CCCN(C(=O)CCc3cn[nH]c3)C2)cc1C` (stereo not given), for which the inhibition under setting [1] was -2.7% (inactive).
On the same count and under the same terms, for `CCOc1cc(/C=N/O)ccc1OCc1ccccc1F` the value was -4.1% (inactive); for `CCOc1cc(/C=N/NC(=O)OC)ccc1OCCSc1ccc(Cl)cc1`, -3.8% (inactive); for `CC(=O)c1nn(-c2cccc(C(F)(F)F)c2)c(=O)[nH]c1=O`, -9.5% (inactive).
As to `CN(CCO)c1ccc(/C=N/Nc2nncc3ccccc23)cc1`, the inhibition under setting [1] was 18.2% (inactive).
Turning to `O=C(Nc1ccc(OCC(=O)N2CCOCC2)cc1)c1cc(F)c(F)cc1Cl`, the inhibition under setting [1] is 25.5% (inactive).
Turning to `O=C1COc2ccc(S(=O)(=O)Nc3ccc(OC(F)(F)F)cc3)cc2N1`, under setting [1], the inhibition is -1.9% (inactive).
The same measure, in the same setting: next, `COc1ccccc1NC(=O)CSc1nc2sc3c(c2c(=O)n1-c1ccccc1)CCN(C)C3`: 9.1% (inactive); `Cc1ccc(C)c(SCc2nc3sc(C(=O)O)c(C)c3c(=O)[nH]2)c1`: 7.2% (inactive); `Cc1ccc(-c2nc(SCC(=O)Nc3ccccc3OC(F)F)c3c(C)c(C(=O)O)sc3n2)cc1`: 113% (active).
On the same count and under the same terms, next, `CCc1cc(-c2nnc(SCC(=O)NC3CC3)n2C)cs1`: 24% (inactive); `CN(CC(=O)Nc1ccc(Cl)cc1)C(=O)CNC(=O)c1ccc2ccccc2c1`: 27.9% (inactive).
Still for that read-out and setting: next, `Cc1cccc(N2CCN(C(C)C(=O)N3CCc4ccccc43)CC2)c1C` (stereo not given): 52.9% (active); `COCCN(C(=S)Nc1cccc(Cl)c1C)C(C)c1ccco1` (stereo not given): 19.1% (inactive); `CC1CCN(C(=O)c2ccc(S(=O)(=O)Cc3cc(F)ccc3F)c([N+](=O)[O-])c2)CC1`: 4.1% (inactive).
On to `O=c1[nH]cnc2c1c(-c1ccccc1)cn2-c1ccc(F)cc1`, for which the inhibition under setting [1] is -6.9% (inactive).
The same measure, in the same setting: next, `Cn1c(SCC(=O)NC2CCCCC2)nnc1-c1ccc(N)cc1`: 15.8% (inactive).
The same measure, in the same setting: for `COc1ccc2oc(=O)cc(CN3CCOCC3)c2c1` the value was -2.3% (inactive).
Consider `CCCCNC(=O)C1CCCN(S(=O)(=O)c2ccc(S(=O)(=O)NCC(C)C)cc2)C1` (stereo not given), for which the inhibition under setting [1] was 6.5% (inactive).
The same measure, in the same setting: next, `Cc1cc(C)nc(NNC2=CC(=O)CC(C)(C)C2)n1`: 51.3% (active); `CC(=O)c1ccc(S(=O)(=O)NCc2nnnn2-c2ccccc2)cc1`: -9.1% (inactive).
As for `Cn1c(C(=O)N2CCCC(C(=O)NCc3ccccc3)C2)cc2sccc21` (stereo not given), the inhibition under setting [1] was 22.8% (inactive).
Regarding `O=C1C(Cl)=C(N2CCOCC2)C(=O)N1c1ccccc1`, the inhibition under setting [1] was 29.6% (inactive).
On the same count and under the same terms, for `O=c1c(-c2cccc(Cl)c2)c[nH]n1-c1ccccc1` the value was 12.5% (inactive); for `O=C(NCc1ccco1)C1CCCN(S(=O)(=O)c2cccc3nonc23)C1` (stereo not given), 3.6% (inactive).
On to `Cc1ccccc1NS(=O)(=O)CCCCC(Cl)(Cl)Cl`, for which the inhibition under setting [1] is 15.4% (inactive).
Consider `Cc1ccc(-n2[nH]c(C)c(/C=N/N3C(=O)c4cccc5cccc(c45)C3=O)c2=O)cc1`, for which the inhibition under setting [1] was 20.9% (inactive).
The same measure, in the same setting: next, `COc1cccc(NC(=S)NCCCN2CCOCC2)c1`: 16.2% (inactive); `COc1cc(C(=O)NCc2ccncc2)cc(Br)c1OCc1ccccc1`: 50% (active).
Turning to `CC(=O)N[C@@H](C)C(=O)N1CCC(n2nccc2NC(=O)CCCc2ccccc2)CC1`, the inhibition under setting [1] was 10.4% (inactive).
Regarding `COc1ccc(OC)c(C(O)c2nc3ccccc3n2C)c1` (stereo not given), the inhibition under setting [1] was 57% (active).
Still for that read-out and setting: next, `CN(C)S(=O)(=O)N1CCC(Oc2cccc(C(=O)NCCCC3CCCC3)c2)CC1`: -1.9% (inactive); `COc1ccc2[nH]c(C(=O)N/N=C/c3cc(OC)c(OC)c(OC)c3)cc2c1`: 14.1% (inactive).
Still for that read-out and setting: next, `CCOc1ccc(CCNC(=O)CCc2nnc3ccc(N4CCCC4)nn23)cc1OCC`: 21.2% (inactive).
Turning to `CC(C)CCNC(=O)C1CCCN(S(=O)(=O)c2ccc(F)cc2)C1` (stereo not given), under setting [1], the inhibition was 53.4% (active).
On the same count and under the same terms, next, `Cc1ccc(CS(=O)(=O)CCC(=O)NC2CC2)cc1`: 9.9% (inactive).
The same measure, in the same setting: for `Cc1ccc(S(=O)(=O)N2CCC(C(=O)N[C@@H](C)C(=O)NCCc3ccccc3)CC2)cc1` the value was 6.2% (inactive); for `CCCCCn1c(=O)[nH]c2cc(C(=O)NCCCN3CCCCC3C)ccc2c1=O` (stereo not given), 22.4% (inactive); for `N#Cc1ccccc1CN1C(=O)S/C(=C/c2cccn2-c2cccc(C(=O)O)c2)C1=O`, 50.3% (active).
On the same count and under the same terms, for `Cc1cc(C)c(C#N)c(Nc2cccc(Br)c2)n1` the value was 0.3% (inactive); for `CSc1ncccc1C(=O)NC1CCCCCC1`, 21.8% (inactive); for `COc1ccc(NC(=O)c2cc([N+](=O)[O-])ccc2NC(=O)CNC2CCCCC2C)c(OC)c1` (stereo not given), 12.5% (inactive).
Turning to `C=CCN1C(=NC(=O)COc2ccccc2)SC2CS(=O)(=O)CC21` (stereo not given), the inhibition under setting [1] was 19% (inactive).
On to `COc1ccc(NC(=O)C2CCCN(S(=O)(=O)c3cccc4cccnc34)C2)cc1OC` (stereo not given), for which the inhibition under setting [1] is 23.6% (inactive).
Consider `COc1ccc(NC2CCCN(C(=O)c3ccncc3)C2)cc1` (stereo not given), for which the inhibition under setting [1] is 54.2% (active).
The same measure, in the same setting: next, `Cc1cc(C)c(S(=O)(=O)N(C)CC(=O)NCC2CCCO2)c(C)c1` (stereo not given): 20.6% (inactive); `CN(C)CCCn1c(SCc2ccc(Cl)cc2)nnc1-c1ccncc1`: 24% (inactive); `Cc1cc(C)c(S(=O)(=O)c2ccc(F)cc2C)c(=O)[nH]1`: -16.2% (inactive).
Same read-out and setting: for `CCc1ccc2nc3sc(C(=O)Nc4nnc(CC)s4)c(N)c3cc2c1` the value was 52.7% (active); for `COc1cc(Cl)ccc1OCc1cc(C(=O)N(C)CCc2c(C)n[nH]c2C)no1`, 1.6% (inactive); for `O=C(c1ccc(Cl)cc1)n1cnc2ccccc21`, 4.1% (inactive).
Still for that read-out and setting: for `Cc1cc(/C=C2\SC(=O)N(C)C2=O)c(C)n1-c1cccc(C(=O)O)c1` the value was 15.5% (inactive); for `CCc1ccc(CNC(=O)C2CCN(c3nnc(C)c4c(C)n(-c5ccc(C)cc5)nc34)CC2)cc1`, -20.3% (inactive); for `COc1ccc(N2CCN(C(C)=C3C(=O)c4ccccc4C3=O)CC2)cc1`, 30.2% (inactive).
For the molecule `COc1ccc(S(=O)(=O)N(CC(=O)NCc2ccco2)c2ccc(F)cc2)cc1`, under setting [1], the inhibition was -4.2% (inactive).
On to `O=S(=O)(NC1CCCCC1N1CCC(O)CC1)c1ccc(Cl)cc1` (stereo not given), for which the inhibition under setting [1] was 17.2% (inactive).
Still for that read-out and setting: next, `CN(CC(=O)NCc1ccc(Cl)cc1)S(=O)(=O)c1cccs1`: 21.4% (inactive); `O=C(Nc1nnc(-c2ccc(Cl)cc2)o1)c1ccccc1Br`: 41.9% (inactive).
On the same count and under the same terms, for `COc1cc2cc(C(=O)N/N=C/c3cccc(OC)c3OC)[nH]c2cc1OC` the value was 58.2% (active).
Same read-out and setting: next, `CCOc1ccc2[nH]c(C(=O)N/N=C/c3cccc(OC)c3OC)cc2c1`: 26.8% (inactive); `Cc1ccc(NC(=O)c2nc[nH]c2C(=O)N[C@@H](CCCCNC(=O)OC(C)(C)C)C(=O)OC(C)(C)C)cc1`: -0.7% (inactive); `COc1ccc2oc(=O)cc(-c3cc4ccccc4o3)c2c1`: 52.7% (active).
`CCN1CCN(C2CCCCC2NS(=O)(=O)c2ccc(Cl)cc2)CC1` (stereo not given): the inhibition under setting [1] was 11.4% (inactive).
Same read-out and setting: next, `CCCn1nnnc1NCc1ccc(CC)cc1`: 10.8% (inactive); `CCn1c(=S)sc2c(=O)n(CC(=O)Nc3cccc(Br)c3)c(C)nc21`: -3.6% (inactive); `Cc1ccc(C(NC(=O)N2CCCC2)C(Cl)(Cl)Cl)cc1F` (stereo not given): 51.3% (active).
In the case of `CCc1ccccc1NC(=O)/C(=C/c1ccccc1)c1ccccc1`, under setting [1], the inhibition was -11.5% (inactive).
Same read-out and setting: next, `COC(=O)CN1C(=O)[C@H]2[C@@H](/C=C/c3ccccc3)N3C(=O)CN(Cc4ccccc4)C(=O)[C@@]3(Cc3ccccc3)[C@H]2C1=O`: 13.4% (inactive); `Cc1ccc(CS(=O)(=O)CCC(=O)NCc2ccc(F)cc2)cc1`: 57.9% (active).
Still for that read-out and setting: next, `COC(=O)c1c(C)[nH]c(C(=O)/C=C/c2ccc(Cl)cc2)c1C`: -0.3% (inactive); `COc1cccc2cc(C(=O)N(C)C)c(=O)oc12`: 18.2% (inactive); `CCCC(C)NC(=O)C1CCN(C(=O)C2CC(=O)N(c3ccc(C)cc3)C2)CC1` (stereo not given): 13% (inactive).
Same read-out and setting: next, `Cn1c(=O)n(C)c2cc(S(=O)(=O)N3CCCc4ccccc43)ccc21`: 3.5% (inactive); `CN(Cc1ccccc1)CC(O)COc1ccc(CNCc2cc3ccccc3s2)cc1` (stereo not given): 55.5% (active).
Regarding `CS(=O)(=O)C1=NN2C(=N)/C(=C\c3ccc(OCCOc4ccccc4)cc3)C(=O)N=C2S1`, under setting [1], the inhibition was 26.8% (inactive).
Still for that read-out and setting: for `COc1ccc(N2CCC(N3CCN(C)C(CCO)C3)CC2)cc1` (stereo not given) the value was 6.5% (inactive).
The same measure, in the same setting: for `CCn1nnnc1SCC(=O)c1ccc(C)cc1C` the value was 8.9% (inactive); for `Cc1c(CC(=O)N2CCN(C(=O)C3COc4ccccc4O3)CC2)c(=O)oc2c(O)c(O)ccc12` (stereo not given), 9.7% (inactive).
Still for that read-out and setting: next, `CC(=O)N1CCCc2cc(S(=O)(=O)N3CCCC(C(=O)NCc4ccc(Cl)cc4)C3)ccc21` (stereo not given): 5.3% (inactive); `Cc1c(CCC(=O)O)c(=O)oc2c(C)c(OCc3ccccc3Cl)ccc12`: 57.3% (active); `Cc1cc(C)cc(N(CCC#N)C(=O)CN2C(=O)NC3(CCCC3)C2=O)c1`: -12.4% (inactive).
With `COc1cccc2cc(C(=O)NCc3ccc(C)cc3)c(=N)oc12`, the inhibition under setting [1] is 53.5% (active).
Same read-out and setting: next, `COc1cc(NC(=S)N2CCCC(C)C2)cc(OC)c1OC` (stereo not given): 56.3% (active).
The same measure, in the same setting: for `CCc1ccc(NC(=O)CN2CCC(C(=O)c3ccc(OC)cc3)CC2)cc1` the value was 52% (active); for `CCOc1ccc(-c2noc(CCC(=O)NC3CCCC3)n2)cc1OC`, 27.7% (inactive); for `O=C(O)C1=NN(c2c(F)c(F)cc(F)c2F)C(=O)CC1`, -11.9% (inactive).
Still for that read-out and setting: next, `Cc1ccc(S(=O)(=O)Nc2nc(C)cc(-n3nc(C)cc3C)n2)cc1`: 28.3% (inactive).
Take `O=c1c2c(-c3ccccc3)ccnc2[nH]n1-c1ccccc1`: under setting [1], the inhibition was 55.5% (active).
On the same count and under the same terms, next, `COC(=O)Cc1cnc(NC(=O)CSc2nc(C(C)C)cc(=O)[nH]2)s1`: -28.8% (inactive).
Same read-out and setting: for `Clc1ccc(Nc2ncnc3c2nnn3Cc2ccccc2)cc1` the value was 16.3% (inactive).
Same read-out and setting: for `CCOc1ccc(NC(=S)N2CCC(NC(=O)c3ccccc3)CC2)cc1` the value was 20.4% (inactive); for `COc1cc(/C=C2\C(=N)N3N=C(CC(=O)N4CCOCC4)SC3=NC2=O)cc(OC)c1OC`, -15.7% (inactive); for `COc1ccc(Nc2cc(=O)oc3ccccc23)cc1`, 11.9% (inactive).
As for `O=C1Nc2cc(C(=O)N3CCN(c4ccc(F)cc4)CC3)ccc2NC1CSCc1cccc(F)c1` (stereo not given), the inhibition under setting [1] is -24.2% (inactive).
For the molecule `COc1cc(C(=S)NCc2ccccc2)cc(Br)c1O`, the inhibition under setting [1] is 25.9% (inactive).
The same measure, in the same setting: next, `Nc1nonc1-n1nnc(C(=O)N/N=C\c2ccncc2)c1CN1CCCCC1`: 13% (inactive).
